Results reported in PubChem BioAssay (NCI).
This is part of a sample that, as a whole, favours compounds with a hit. Of some 83,000 tested, about 20% had one in any assay.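 The endpoint reported here, percent growth, reads 100 for growth as untreated, 0 for no net growth and -100 for all cells dead.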 Calls of active or inactive are those of the source. Rule for the calls: active = growth percent below 10; inactive = the rest.

Legend:
Assay in all cases: NCI-60 one-dose screen, 48 h (100 = growth as untreated, 0 = no growth, -100 = all killed)
Details in all cases: 10 µM unless noted
[1] = tested on: SR leukemia
[2] = tested on: RPMI-8226 leukemia
[3] = tested on: OVCAR-8 ovarian
[4] = tested on: OVCAR-5 ovarian
[5] = tested on: OVCAR-4 ovarian
[6] = tested on: SK-OV-3 ovarian
[7] = tested on: IGROV1 ovarian
[8] = tested on: OVCAR-3 ovarian
[9] = tested on: HS 578T breast
[10] = tested on: NCI/ADR-RES ovarian
[11] = tested on: T-47D breast
[12] = tested on: BT-549 breast
[13] = tested on: MDA-MB-435 melanoma
[14] = tested on: SW-620 colon
[15] = tested on: MCF7 breast
[16] = tested on: HCT-116 colon
[17] = tested on: HCC-2998 colon
[18] = tested on: KM12 colon

| SMILES | growth [1] | growth [2] | growth [3] | growth [4] | growth [5] | growth [6] | growth [7] | growth [8] | growth [9] | growth [10] | growth [11] | growth [12] | growth [13] | growth [14] | growth [15] | growth [16] | growth [17] | growth [18] |
| --- | --- | --- | --- | --- | --- | --- | --- | --- | --- | --- | --- | --- | --- | --- | --- | --- | --- | --- |
| N#C/C(=C\c1ccc2c(c1)OCO2)n1nnc2cc(F)c(F)cc21 | 42.6% (inactive) | 64.5% (inactive) | 60.7% (inactive) | 96.8% (inactive) | 64.6% (inactive) | 83.6% (inactive) | 71.8% (inactive) | 31.8% (inactive) | 84.7% (inactive) | 27.4% (inactive) | 20.6% (inactive) | 60% (inactive) | 3.37% (active) | 44.3% (inactive) | 44.4% (inactive) | 47% (inactive) | 105% (inactive) | 47.4% (inactive) |
| Cc1ccc(Nc2nc(N)nc(CSCC(=O)NN)n2)cc1 | 87% (inactive) | 101% (inactive) | 103% (inactive) | 103% (inactive) | 93.7% (inactive) | 101% (inactive) | 99.5% (inactive) | 105% (inactive) | 90.9% (inactive) | 104% (inactive) | 102% (inactive) | 93.6% (inactive) | 94.3% (inactive) | 98.9% (inactive) | 94.3% (inactive) | 103% (inactive) | 109% (inactive) | 98.1% (inactive) |
| COc1cc(-c2nc(N3CCN(C)CC3)c3ccccc3n2)cc(OC)c1OC | 48.9% (inactive) | 71.2% (inactive) | 75.7% (inactive) | 88.5% (inactive) | 55.9% (inactive) | 68.4% (inactive) | 62.5% (inactive) | 3.18% (active) | 41.1% (inactive) | 10.3% (inactive) | 65.3% (inactive) | 84.7% (inactive) | 0% (active) | 53.3% (inactive) | 29.5% (inactive) | 31.9% (inactive) | 88.4% (inactive) | 53.4% (inactive) |
| Nc1cc2c3c(cccc3c1)C(=O)N(CCN1CCCC1)C2=O | -6.11% (active) | 7.72% (active) | 34.4% (inactive) | 65.6% (inactive) | 49.2% (inactive) | 36.9% (inactive) | 8.96% (active) | 49.9% (inactive) | 35.2% (inactive) | 35.1% (inactive) | 18% (inactive) | 74.7% (inactive) | 48.7% (inactive) | 20.3% (inactive) | 6.93% (active) | 17.4% (inactive) | 44.1% (inactive) | 34.7% (inactive) |
| C=C1C(=O)O[C@H]2[C@H]1CC/C(COC(=O)C(=O)c1cn(C)c3ccc(OC)cc13)=C\CC[C@@]1(C)O[C@@H]21 | 2.42% (active) | -37.5% (active) | -9.07% (active) | -18.9% (active) | 20.3% (inactive) | -11.6% (active) | -67.7% (active) | -72.1% (active) | 3.23% (active) | 7.43% (active) | -55.3% (active) | -79.1% (active) | -79.2% (active) | -63.6% (active) | -34.8% (active) | -95.1% (active) | -65.3% (active) | -65% (active) |
| Cc1ccc2nc3ccccc3c(NCc3ccccc3)c2c1 | 4.1% (active) | 6.82% (active) | 33.5% (inactive) | 40.4% (inactive) | 32.8% (inactive) | 64.3% (inactive) | 15.8% (inactive) | 66% (inactive) | 69.8% (inactive) | 29.8% (inactive) | 63.6% (inactive) | 69% (inactive) | 58.2% (inactive) | 24.3% (inactive) | 11.2% (inactive) | 9.4% (active) | -21.4% (active) | 56.3% (inactive) |
| CCN(CC)CCn1nc2c3c(cccc3c1=O)-c1ccccc1-2 | 4.64% (active) | 24.9% (inactive) | 23.3% (inactive) | 33.9% (inactive) | 51.6% (inactive) | 7.24% (active) | 15.6% (inactive) | 52.5% (inactive) | 76.1% (inactive) | 35.1% (inactive) | 9.48% (active) | 59.3% (inactive) | 39.7% (inactive) | 14.3% (inactive) | 4.36% (active) | 16.3% (inactive) | 34.7% (inactive) | 34% (inactive) |
| CC1=CN2C(=O)C3C4=C(CCCC4)SC3N=C2CN1c1c(C)cccc1C (stereo not given) | 41.8% (inactive) | 54.4% (inactive) | 109% (inactive) | 94% (inactive) | 93.3% (inactive) | 114% (inactive) | 107% (inactive) | 93.9% (inactive) | 103% (inactive) | 99.6% (inactive) | 81.1% (inactive) | 108% (inactive) | 94.4% (inactive) | 88.9% (inactive) | 112% (inactive) | 55% (inactive) | 97.3% (inactive) | 97.4% (inactive) |
| C=C(C)[C@@H]1CC[C@]2(C(=O)NC3CCCCC3)CC[C@]3(C)[C@H](CC[C@@H]4[C@@]5(C)CCC(=O)C(C)(C)[C@@H]5CC[C@]43C)[C@@H]12 | 115% (inactive) | 83.1% (inactive) | 94.6% (inactive) | 96.5% (inactive) | 82.1% (inactive) | 97.1% (inactive) | 101% (inactive) | 96.7% (inactive) | 89.5% (inactive) | 104% (inactive) | 83.3% (inactive) | 92.8% (inactive) | 93.6% (inactive) | 93.6% (inactive) | 85.1% (inactive) | 76.3% (inactive) | 107% (inactive) | 96% (inactive) |
| N#Cc1c(-c2cccc(Cl)c2)cc(-c2cccc(Cl)c2)[nH]c1=O | 29.6% (inactive) | 57.2% (inactive) | 87.3% (inactive) | 101% (inactive) | 68.4% (inactive) | 82.6% (inactive) | 70.8% (inactive) | 64.1% (inactive) | 56.8% (inactive) | 64.6% (inactive) | 79.2% (inactive) | 52.4% (inactive) | 0.951% (active) | 50.2% (inactive) | 53.8% (inactive) | 67.1% (inactive) | 82.6% (inactive) | 56.1% (inactive) |
| Cc1c(O)cc(-c2cnc(N/N=C\c3ccc(Cl)cc3)s2)c(O)c1C | 58.3% (inactive) | 41.5% (inactive) | 60.7% (inactive) | 102% (inactive) | 61.7% (inactive) | 104% (inactive) | 83.5% (inactive) | 90.3% (inactive) | 77.6% (inactive) | 80.5% (inactive) | -11.2% (active) | 67.3% (inactive) | 97.5% (inactive) | 107% (inactive) | 71.1% (inactive) | 94.6% (inactive) | 111% (inactive) | 86.5% (inactive) |
| COc1cccc(-c2nn(-c3ccccc3)cc2-c2ccnc(NCCNC(=O)c3ccccc3)c2)c1 | -12.5% (active) | 42.3% (inactive) | 43.8% (inactive) | 102% (inactive) | 53.7% (inactive) | 65.3% (inactive) | 79.6% (inactive) | 63.1% (inactive) | 68.5% (inactive) | 46.6% (inactive) | 19.4% (inactive) | 38.4% (inactive) | 65.4% (inactive) | 77.2% (inactive) | 62.5% (inactive) | 44.3% (inactive) | 71.2% (inactive) | 57.3% (inactive) |
| COC(=O)[C@]12CC[C@@H](C)[C@H](C)[C@@H]1C1=CC[C@@H]3[C@@]4(C)C(C=O)=C[C@@](C)(COC(C)=O)[C@@H]4C(=O)C[C@@]3(C)[C@]1(C)CC2 | 48.3% (inactive) | 26% (inactive) | 41.5% (inactive) | 68.8% (inactive) | 38.1% (inactive) | 42.3% (inactive) | 46.3% (inactive) | 39.1% (inactive) | 65.1% (inactive) | 34% (inactive) | 39% (inactive) | 32.4% (inactive) | 50.5% (inactive) | 29.1% (inactive) | 22.7% (inactive) | 5.18% (active) | 40% (inactive) | 28.4% (inactive) |
| CC/C=C\C[C@H](O)C/C=C1/C(=O)C=C[C@@H]1C/C=C\CCCC(=O)OC | -4.28% (active) | -11.5% (active) | -6.94% (active) | 27.1% (inactive) | 36.8% (inactive) | 35.9% (inactive) | 0.514% (active) | -6.12% (active) | 41.1% (inactive) | 20.6% (inactive) | -0.483% (active) | -20.6% (active) | 4.45% (active) | -44.4% (active) | 4.43% (active) | -56.5% (active) | -78.4% (active) | -54.3% (active) |
| S=C(Cc1ccc2c(c1)CCCC2)N1CCOCC1 | 94.7% (inactive) | 112% (inactive) | 104% (inactive) | 99.2% (inactive) | 96.6% (inactive) | 98.2% (inactive) | 101% (inactive) | 107% (inactive) | 115% (inactive) | 105% (inactive) | 80.2% (inactive) | 101% (inactive) | 101% (inactive) | 114% (inactive) | 94.3% (inactive) | 87.6% (inactive) | 98% (inactive) | 106% (inactive) |
